Source: PubChem (National Center for Advancing Translational Sciences (NCATS))
This is a sample that favours compounds with a hit; in the whole collection about 0.9% have one here.
RECQ1 inh-1: blocks DNA unwinding by human RECQ1. AID 2549. Potency, µM (doses to about 57.3 µM), for inactives: top-dose activity, negative = inhibition, usual class: inhibitors. RECQ1 DNA unwinding, red fluorescence kinetic read. P46063. 0.54% of 240,000 active;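 further: plate controls were vehicle for no effect and no enzyme for full effect; nearly all actives have a fitted effect of over 30% in size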
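RECQ1T1 50 nM; forked duplex (20 bp + 30-nt ss tails) 200 nM, ATP 2 mM final; pH 8.0, 2 mM MgCl2, 2.5 ug/ml poly(dI-dC); 15 min compound preincubation; discontinuous kinetic read over 2 h at RT.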
RGS12 GoLoco inh: blocks human Gai1 binding to RGS12 GoLoco peptide, red readout | P63096 | Gai1:RGS12 GoLoco peptide FP, rhodamine, 10 min | Potency, µM (highest dose often 61.6 µM), for the others: at the highest dose activity, negative = inhibition, usual class: inhibitors | 0.44% of 230,000 active | AID 880; active means well fitted inhibition curve with a large enough effect, not every such curve was filed as active; inactive means no such curve, though single readings can be large or run the other way; further: nearly all actives have a fitted effect of over 30% in size
TRb SRC2 PPI: disrupts binding of human TR beta to SRC2; AID 1469; 0.065% of 280,000 active; P10828; Potency, µM (top dose mostly 106 µM), without a hit: at the highest dose activity change, negative = inhibition, most hits filed as inhibitors; TRbeta-SRC2 peptide binding, fluorescence polarization; receptor liganded with 1 µM T3;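 further: plate controls were bound peptide for no effect and peptide without receptor for full effect; nearly all actives have a fitted effect of over 50% in size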
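Polarization signal, normalized between peptide-alone and full complex controls, measured compound effects on T3-liganded human TRb LBD (0.6 uM) binding 20 nM Texas Red SRC2 peptide after 5 hr.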
APE1 inh: blocks human APE1 abasic DNA cleavage | recombinant APE1, TAMRA/BHQ-2 abasic DNA cleavage fluorescence | Potency, µM (top dose mostly 65.8 µM), without a hit: at the highest dose activity change, negative = inhibition, most hits filed as inhibitors | 0.35% of 350,000 active | AID 2517;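 further: plate controls were vehicle for no effect and reference inhibitor for full effect; nearly all actives have a fitted effect of over 55% in size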
Target sequence (P27695 whole entry, looked up): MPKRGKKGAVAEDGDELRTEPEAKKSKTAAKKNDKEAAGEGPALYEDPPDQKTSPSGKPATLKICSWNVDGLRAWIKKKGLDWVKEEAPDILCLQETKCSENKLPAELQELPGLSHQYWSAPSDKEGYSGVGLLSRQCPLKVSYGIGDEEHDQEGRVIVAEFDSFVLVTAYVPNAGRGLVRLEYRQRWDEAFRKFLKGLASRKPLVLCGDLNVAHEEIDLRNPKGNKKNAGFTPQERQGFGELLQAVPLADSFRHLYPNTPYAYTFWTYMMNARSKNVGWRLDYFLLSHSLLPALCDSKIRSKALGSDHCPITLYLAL
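APE1 at 0.75 nM final was preincubated with compound 15 min at room temperature, then 50 nM double-stranded THF abasic-site substrate (5'-TAMRA/3'-BHQ-2) was added. Fluorescence (ex 525/em 598 nm) was read kinetically; third-minus-first read gave activity.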
BLM inh: Bloom syndrome helicase (human) inhibition | 0.2% of 350,000 active | Potency, µM (titrated, usually from 56.1 µM), without a hit: top-dose activity change, negative = inhibition, most hits filed as inhibitors | P54132 | AID 2528 | recombinant BLM DNA unwinding, fluorescence dequenching;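 further: plate controls were vehicle for no effect and no enzyme for full effect; nearly all actives have a fitted effect of over 35% in size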
TR SRC2 fluor cs: alters Texas Red total fluorescence, flagging assay interference; TRb/SRC2 Texas Red total fluorescence interference; Potency, µM (doses to about 106 µM), for the others: at the top dose fluorescence change, negative = quenching; 0.29% of 280,000 active; AID 1479; active means well fitted curve in either direction with a large enough effect; inconclusive means small, poorly fitted or top-dose-only effect
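Flags fluorescent or light-absorbing compounds by total fluorescence, S + 2P, at 555 nm excitation and 632 nm emission. Mixture: 20 nM Texas Red SRC2 peptide, 0.6 uM human TRb LBD, 1 uM T3, 5% DMSO; compound exposure 5 h at ambient temperature.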
RECQ1 inh conf: confirmation of human RECQ1 helicase inhibitors; shares compounds with RECQ1 inh-1; 28% of 610 active; AID 2708; Potency, µM (series often up to 229 µM), without a hit: at the highest dose activity change, negative = inhibition, most hits filed as inhibitors; RECQ1 helicase DNA unwinding, fluorescence; further: nearly all actives have a fitted effect of over 45% in size
ADP FP counter: displaces ADP in a fluorescence polarization counter-screen for RECQ1 hits; shares compounds with RECQ1 inh-1; ADP fluorescence polarization displacement counterscreen; Potency, µM (doses to about 228 µM), inactives show at the highest dose activity change, negative = inhibition, actives largely listed as inhibitors; 27% of 530 active; AID 2711; further: nearly all actives have a fitted effect of over 45% in size
RECQ1 inh-2: RECQ1 helicase inhibition confirmed, round 2. recombinant RECQ1 DNA unwinding, red fluorescence. Potency, µM (series often up to 119 µM), without a hit: at the top dose activity, negative = inhibition, most hits filed as inhibitors. 15% of 1,100 active. shares compounds with RECQ1 inh-1. AID 504841; further: nearly all actives have a fitted effect of over 50% in size
* = called active by the depositor; [ ] = remark or other dose. Unless noted, the call rests on the fitted dose curve; in most records, active means well fitted curve in the direction sought with a large enough effect; inconclusive means small, poorly fitted or top-dose-only effect, or another doubt; inactive means no such curve, though single readings can be large; an effect the other way counts as inactive or inconclusive. Unless noted, on the % scale 0 is the no-effect control and ±100 the full control effect; potency means the concentration at half of the fitted maximal effect.

Results for CCNc1nc(NC(C)CC)nc(OC)n1 (stereo unspecified) ?
TRb SRC2 PPI: -0.2%[201 µM]; TR SRC2 fluor cs: 0.0%[201 µM]

How did CC(C)Nc1ccc(Nc2ccnc3cc4ccccc4cc23)cc1 do in these assays?
RECQ1 inh-1: 22.4µM*; RGS12 GoLoco inh: 8.6%; TRb SRC2 PPI: 3.0%; APE1 inh: inconclusive; BLM inh: inconclusive; TR SRC2 fluor cs: -1.7%; RECQ1 inh conf: 22.4µM*; ADP FP counter: 37.2%[91.9 µM]

What do the screens show for `Cc1ccc(CSC2=Nc3ccccc3C3=NC(CC(=O)NCc4ccco4)C(=O)N23)cc1` (stereo unspecified)?
RECQ1 inh-1: inconclusive; RGS12 GoLoco inh: 23.6%; TRb SRC2 PPI: 2.1%; APE1 inh: -10.6%; BLM inh: 2.1%; TR SRC2 fluor cs: 0.8%; RECQ1 inh-2: inconclusive

Results for C=Cc1ccc(C=C)cc1 ?
RECQ1 inh-1: 3.1%; RGS12 GoLoco inh: 14.3%; TRb SRC2 PPI: 1.2%; APE1 inh: 6.3%; TR SRC2 fluor cs: -2.5%

How did CCC(=O)OCCc1ccccc1 do in these assays?
TRb SRC2 PPI: 5.7%[201 µM]; TR SRC2 fluor cs: -2.1%[201 µM]

What do the screens show for `C=CCn1c(=O)c(C#N)cc2c(=O)n3ccccc3nc21`?
RECQ1 inh-1: inconclusive; RGS12 GoLoco inh: 37.6%; TRb SRC2 PPI: -25.6%; APE1 inh: 9.8%; BLM inh: -9.3%; TR SRC2 fluor cs: 10.6%; RECQ1 inh-2: -16.0%

Results for CC(C)c1onc(-c2c(Cl)cccc2Cl)c1COc1ccc(/C=C/c2cccc(C(=O)O)c2)c(Cl)c1 ?
RECQ1 inh-1: 31.6µM*; TRb SRC2 PPI: inconclusive; APE1 inh: -4.5%; BLM inh: 31.6µM*; TR SRC2 fluor cs: -5.7%; RECQ1 inh-2: 35.5µM*

Results for COc1cccc(-c2nnc3n2N=C(c2ccc(OC)cc2OC)CS3)c1 ?
RECQ1 inh-1: -13.4%; TRb SRC2 PPI: -4.7%; APE1 inh: -7.4%; BLM inh: 8.9%; TR SRC2 fluor cs: -0.6%

Results for Cc1nc2cnc(N3CCOCC3)nc2n(Cc2ccc(F)cc2)c1=O ?
RECQ1 inh-1: 0.631µM*; RGS12 GoLoco inh: 13.0%; APE1 inh: -8.5%; BLM inh: -8.6%; RECQ1 inh-2: -11.5%

How did O=C(COC(=O)c1cc(-c2ccccc2)nc2ccccc12)c1ccc(Br)cc1 do in these assays?
TRb SRC2 PPI: -2.0%; BLM inh: -2.0%; TR SRC2 fluor cs: 3.7%

Results for COc1cc(NC(=O)CSc2nc3ccccc3cc2C)c(C(=O)O)cc1OC ?
RECQ1 inh-1: -6.1%; RGS12 GoLoco inh: 6.5%; TRb SRC2 PPI: -2.2%; APE1 inh: 0.5%; BLM inh: -2.0%; TR SRC2 fluor cs: 0.9%; RECQ1 inh conf: 12.6%; ADP FP counter: inconclusive

How did COc1ccc2cc(-c3[nH]ncc3CN3CCCN(c4ccccc4)CC3)ccc2c1 do in these assays?
RECQ1 inh-1: inconclusive; RGS12 GoLoco inh: 0.6%; TRb SRC2 PPI: -0.1%; APE1 inh: -7.1%; BLM inh: -6.0%; TR SRC2 fluor cs: -2.1%; RECQ1 inh-2: -23.1%

What do the screens show for `CCN(CC)c1ccc(/C=N/NC(=S)NCc2ccccc2)cc1`?
RECQ1 inh-1: 7.08µM*; RGS12 GoLoco inh: 5.3%; TRb SRC2 PPI: -15.7%; APE1 inh: -0.5%; BLM inh: -8.4%; TR SRC2 fluor cs: -1.5%; RECQ1 inh conf: -7.3%[114 µM]; ADP FP counter: 6.6%[91.9 µM]
